Laboratory results from PubChem BioAssay (NCI).
The panel holds about 83,000 compounds, 20% with a hit somewhere; the sample as a whole holds those more often.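 Treatment: one concentration, 48 hours, 96-well format. Scoring: percent growth, with anything below 10 considered active.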 Values without a mark were called inactive. The source made the active and inactive calls.

Key:
Assay in all cases: NCI-60 one-dose screen, 48 h (100 = growth as untreated, 0 = no growth, -100 = all killed)
NCI-H23 lung = conditions: 10 µM unless noted
NCI-H226 lung = conditions: 10 µM unless noted
MDA-MB-231 breast = conditions: 10 µM unless noted
SF-268 CNS = conditions: 10 µM unless noted
M14 melanoma = conditions: 10 µM unless noted
HCT-15 colon = conditions: 10 µM
SNB-75 CNS = conditions: 10 µM unless noted
U251 CNS = conditions: 10 µM unless noted
PC-3 prostate = conditions: 10 µM unless noted
UACC-62 melanoma = conditions: 10 µM unless noted
OVCAR-8 ovarian = conditions: 10 µM unless noted
OVCAR-5 ovarian = conditions: 10 µM unless noted
SK-OV-3 ovarian = conditions: 10 µM unless noted
OVCAR-3 ovarian = conditions: 10 µM unless noted
NCI/ADR-RES ovarian = conditions: 10 µM unless noted
MDA-MB-435 melanoma = conditions: 10 µM unless noted
MCF7 breast = conditions: 10 µM unless noted
HCT-116 colon = conditions: 10 µM unless noted
KM12 colon = conditions: 10 µM unless noted
DU-145 prostate = conditions: 10 µM unless noted

| SMILES | growth (NCI-H23 lung) [%] | growth (NCI-H226 lung) | growth (MDA-MB-231 breast) [%] | growth (SF-268 CNS) [%] | growth (M14 melanoma) [%] | growth (HCT-15 colon) [%] | growth (SNB-75 CNS) [%] | growth (U251 CNS) [%] | growth (PC-3 prostate) [%] | growth (UACC-62 melanoma) [%] | growth (OVCAR-8 ovarian) [%] | growth (OVCAR-5 ovarian) [%] | growth (SK-OV-3 ovarian) [%] | growth (OVCAR-3 ovarian) [%] | growth (NCI/ADR-RES ovarian) [%] | growth (MDA-MB-435 melanoma) [%] | growth (MCF7 breast) [%] | growth (HCT-116 colon) [%] | growth (KM12 colon) [%] | growth (DU-145 prostate) [%] |
| --- | --- | --- | --- | --- | --- | --- | --- | --- | --- | --- | --- | --- | --- | --- | --- | --- | --- | --- | --- | --- |
| O=S(=O)(F)c1ncnc2nc[nH]c12 | 95.5 | 89.6% | 93.9 | 70 | 100 | 98.3 | 87.3 | 98.5 | 93.7 | 89.8 | 100 | 90.7 | 94.7 | 60.7 | 93.8 | 100 | 84.1 | 100 | 81.8 | – |
| COc1cc2c(cc1OC)CN(C)C(C)C2 (centres undefined) | 101 | 96.8% | 110 | 96 | 100 | 102 | 87.3 | 101 | 97.4 | 89.4 | 105 | 101 | 103 | 113 | 101 | 101 | 95.5 | 105 | 102 | 109 |
| Cc1cc(N(CCCl)CCCl)ccc1C=Nc1ccc2ccccc2c1 | 60.8 | -49.7% (active) | 92 | 72.3 | 88 | 79.7 | 72 | 63 | 77.2 | 28.4 | 72.7 | 24.4 | 80.9 | 85.7 | 71.2 | 90.6 | 40 | 79.9 | 87.6 | 71.5 |
